For 31 molecules, GFP signal change (wild-type ribosome), OD600 change and RFP signal change results are on record in PubChem BioAssay AID720706 (Broad Institute, 2013).

Out of some 350,000 compounds screened, about 5,500 (1.6%) were called active.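 Rule for the calls: active = significant combined selectivity score with lowered wild-type GFP, culture density cut under 30%, mutant RFP and density less affected; inactive = any of these conditions unmet.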 Only a selection was taken, and actives are over-represented in it overall.

The assay can be described thus: reduced GFP signal of wild-type E. coli, primary screen, bacterial rRNA inhibitor project, GFP/RFP fluorescence, OD600, single point (AID 720706). As to conditions: E. coli WT GFP vs humanized-ribosome RFP mutants, 24 h; GFP signal change (wild-type ribosome): stronger effect = lower value, DMSO median 0, no signal -100; OD600 change: measured here: OD600 growth, DMSO median 0, no signal -100; RFP signal change: measured here: RFP humanized mutant strains, DMSO median 0, no signal -100, concentration not given here.
With `COc1ccc(C(=O)COC(=O)c2c(C)noc2C)cc1Cl`, the GFP signal change (wild-type ribosome) is 0.365% (inactive), the OD600 change was -1.69% and the RFP signal change is 4.01%.
On the same counts, the results for `CCN(CC(=O)NCc1ccc(F)cc1)S(=O)(=O)c1ccc(Cl)s1` are -6.72% (inactive), -25.1% and -2.95%.
On the same counts, the results for `Nc1ccccc1Sc1ccc(C(F)(F)F)cc1[N+](=O)[O-]` are -36.7% (active), -4.9% and -9.75%.
On the same counts, the results for `CN(CC(=O)NCc1cccnc1)S(=O)(=O)c1cc(Cl)ccc1Cl` are 5.23% (inactive), -2.3% and -0.601%.
Regarding `CCN(/N=C/c1ccc(N(C)C)cc1)c1nc2ccccc2[nH]1`, the GFP signal change (wild-type ribosome) was -22.8% (active), the OD600 change is -10.9% and the RFP signal change turned out to be -2.86%.
For `CO[C@H]1CN(C)C(=O)c2ccc(NC(=O)c3ccccc3F)cc2OC[C@H](C)N(C(=O)c2ccccc2F)C[C@H]1C`, in that order: -0.558% (inactive), -1.65% and 0.417%.
On the same counts, the results for `O=C(N/N=C/c1ccc(OCc2ccccc2)cc1)c1ccc(O)cc1` are -18.6% (active), 6.25% and 7.26%.
For `CCOc1ccc2nc(C(=O)N3CCCC(C)C3)sc2c1` (stereo not drawn), in that order: -6.88% (inactive), -10.3% and -0.532%.
Take `N#Cc1ccc(CSc2ncccn2)cc1`: the GFP signal change (wild-type ribosome) is -4.06% (inactive), the OD600 change turned out to be -1.11% and the RFP signal change is -0.806%.
In the case of `CN1C(=O)c2cc(NC(=O)NC3CCCC3)ccc2OC[C@@H]2O[C@@H](CC(=O)O)CC[C@H]21`, the GFP signal change (wild-type ribosome) is 3.92% (inactive), the OD600 change was 5.14% and the RFP signal change was -1.81%.
For `COc1cccc(C(NC(C)=O)c2nc(-c3cnc4ccccc4c3)cs2)c1` (stereo not drawn), in that order: 1.07% (inactive), 7.87% and -4.72%.
In the case of `COc1ccc(CN(C)C[C@@H]2Oc3ccc(NS(=O)(=O)c4cn(C)cn4)cc3C(=O)N([C@@H](C)CO)C[C@@H]2C)cc1`, the GFP signal change (wild-type ribosome) was 2.98% (inactive), the OD600 change amounted to 9.11% and the RFP signal change is -0.744%.
On the same counts, the results for `COc1ccccc1CNC(=O)C[C@@H]1CC[C@@H]2[C@@H](COc3ccc(NC(=O)Nc4ccc(F)c(F)c4)cc3C(=O)N2C)O1` are -9.44% (inactive), -10.3% and -1.71%.
For `CCCNC(=O)c1cc2c(c(-c3cccc(-c4ccc(C#N)cc4)c3)n1)[C@@H](CCO)N(C(=O)CC)C2`, in that order: -28.9% (active), -16.6% and 9.41%.
On the same counts, the results for `O=C(C[C@H]1C[C@H]2c3cc(NC(=O)Nc4ccc(C(F)(F)F)cc4)ccc3O[C@H]2[C@@H](CO)O1)NCc1cccnc1` are 3.1% (inactive), 2.56% and -0.972%.
In the case of `COc1ccc(C(C)=O)cc1COc1ccc(Cl)c(C)c1`, the GFP signal change (wild-type ribosome) was -21% (active), the OD600 change is 2.55% and the RFP signal change was 1.65%.
Take `O=C(Nc1ccccc1F)N[C@@H]1C=C[C@H](CC(=O)N2CCCCC2)O[C@@H]1CO`: the GFP signal change (wild-type ribosome) is 3.61% (inactive), the OD600 change is 6.08% and the RFP signal change is -0.341%.
As for `CC(=O)N(C)C[C@@H]1Oc2ccc(NC(=O)NC(C)C)cc2C(=O)N(C)C[C@H]1C`, the GFP signal change (wild-type ribosome) was 1.73% (inactive), the OD600 change is -0.17% and the RFP signal change was -0.644%.
On the same counts, the results for `CCc1noc(C)c1C(=O)Nc1nc(-c2ccccc2)cs1` are -30.7% (active), -24.6% and -5.38%.
As for `O=C(Nc1ccccc1Cl)Nc1cccc2cccnc12`, the GFP signal change (wild-type ribosome) was -27.2% (active), the OD600 change is -17.3% and the RFP signal change was -8.08%.
Consider `O=C(NCCCN1CCOCC1)c1ccc([N+](=O)[O-])cc1[N+](=O)[O-]`, for which the GFP signal change (wild-type ribosome) is 7.34% (inactive), the OD600 change is 6.35% and the RFP signal change is -0.35%.
For `O=c1ccc2cc(S(=O)(=O)Nc3ccccc3F)ccc2o1`, in that order: 6.96% (inactive), 12.1% and 8.39%.
On the same counts, the results for `COC(=O)c1ccc(COC(=O)CNC(=O)c2cccc(OC)c2)o1` are 3.46% (inactive), 11.4% and -1.13%.
For `CC(C)NC(=O)NCC[C@H]1CC[C@@H](NS(=O)(=O)c2ccc(Oc3ccccc3)cc2)[C@@H](CO)O1`, in that order: -0.321% (inactive), -25.1% and -2%.
As to `COCCNC(=O)C[C@@H]1C[C@@H]2c3cc(NS(=O)(=O)c4ccccc4)ccc3O[C@@H]2[C@H](CO)O1`, the GFP signal change (wild-type ribosome) is 1.27% (inactive), the OD600 change was found to be 4% and the RFP signal change was -0.545%.
For `COc1ccc(CN2CCN(Cc3ccc(OC)c(OC)c3OC)CC2)cc1`, in that order: 13.2% (inactive), 19.1% and -0.244%.
On the same counts, the results for `CN(C)C(=O)c1coc2nc3ccccc3nc12` are 12.4% (inactive), 6.11% and -0.0205%.
For `CC(C)NC(=O)Nc1ccc2c(c1)CC(=O)N(C)C[C@@H](C)[C@@H](CN(C)C(=O)OC(C)(C)C)O2`, in that order: 2.38% (inactive), 4.01% and 0.746%.
Turning to `O=C(C[C@H]1C[C@H]2c3cc(NC(=O)NC4CCCC4)ccc3O[C@H]2[C@@H](CO)O1)NCc1ccc(-c2ccccc2)cc1`, the GFP signal change (wild-type ribosome) is -1.74% (inactive), the OD600 change was -6.28% and the RFP signal change is 2.06%.
On the same counts, the results for `C[C@@H]1CN([C@H](C)CO)C(=O)Cc2cc(NC(=O)Cn3cnnn3)ccc2O[C@@H]1CN(C)S(=O)(=O)c1ccc(F)cc1` are 4.41% (inactive), -2.05% and 0.611%.
On the same counts, the results for `C[C@H](CO)N1C[C@H](C)[C@H](CN(C)C(=O)C2CC2)OCc2ccccc2-c2ccccc2C1=O` are 3.14% (inactive), 2.12% and -2.73%.
